The experiment is described as follows: growth inhibition of WT strain, primary screen, mitochondrial fusion inhibitor project, WT and mutant strains, chemical genetic (AID 1362). Conditions: mitochondrial fusion phenotypic screen, at 10 µM.
Where [1] appears, read: WT strain, growth inhibition, stronger effect = higher value.

Hit rate of the full screen: of about 190,000 compounds, about 4,000 (2.1%) were called active. Rule as the data show it: active = inhibition above about 58%; inactive = the rest, inconclusive results apart; tested in S. cerevisiae. For the sample, actives were picked, then their nearest neighbours and some compounds at random.

Regarding `Cc1[nH]n(-c2cccc(Cl)c2)c(=O)c1/C=N/n1c(C)nc2ccccc2c1=O`, the inhibition is -0.49% (inactive) under setting [1] and -9.97% (mutant strain inhibition).

On to `COc1cccc2sc(N(CCCN(C)C)C(=O)C(c3ccccc3)c3ccccc3)nc12`, for which the inhibition by setting is: under setting [1], 96.8% (active); (mutant strain inhibition) 88.8%.

Regarding `O=c1cc(N2CCCCC2)c(-c2ccccc2)nn1Cc1cccc(F)c1`, the inhibition by setting is: under setting [1], 87.9% (active); (mutant strain inhibition) 46.3%.

Consider `COc1ccc2occ(C(=O)c3ccc(N=C(C)N(C)C)cc3)c2c1`, for which the inhibition was 6.86% (inactive) under setting [1] and 8.79% (mutant strain inhibition).

Take `c1ccc(-c2cc(N3CCCCC3)c3ccccc3n2)cc1`: the inhibition is, setting by setting: under setting [1], 36.4% (inactive); (mutant strain inhibition) 49.1%.

Turning to `Cc1nc2ccccc2c2oc(C(=O)NCC3CCCO3)cc12` (stereo not given), the inhibition is 1.66% (inactive) under setting [1] and -8.79% (mutant strain inhibition).

As to `Cn1c(SCC(=O)Nc2ccc(Br)cc2F)nnc1-c1ccco1`, the inhibition runs as follows: under setting [1], -5.72% (inactive); (mutant strain inhibition) -9.59%.

As for `CC1CCN(C(=S)c2cccc(O)c2)CC1`, the inhibition under setting [1] is -7.57% (inactive) and the inhibition (mutant strain inhibition) was 21.7%.

Regarding `CC1CC(C)CN(CCC(=O)Nc2ccc3c(c2)CCC3)C1` (stereo not given), the inhibition under setting [1] is 2.25% (inactive) and the inhibition (mutant strain inhibition) worked out at 2.32%.

As to `FC(F)(F)c1cc(-c2ccco2)nc(NCc2ccc(Cl)cc2)n1`, the inhibition under setting [1] was 76.9% (active) and the inhibition (mutant strain inhibition) was 17.2%.

As for `COc1ccccc1Oc1ccc(S(=O)(=O)Nc2cccnc2)cc1`, the inhibition under setting [1] is 7.74% (inactive) and the inhibition (mutant strain inhibition) is 7.52%.

As for `O=C(Cc1ccccc1)NNC(=O)C1CCN(c2ncccn2)CC1`, the inhibition is -17.4% (inactive) under setting [1] and -9.74% (mutant strain inhibition).

On to `Cc1ccccc1CC1(CO)CCCN(Cc2ccc3c(c2)OCCO3)C1` (stereo not given), for which the inhibition by setting is: under setting [1], -4.77% (inactive); (mutant strain inhibition) 1.77%.

Turning to `O=C(Nc1nnc(SCc2ccc(Cl)cc2Cl)s1)C1COc2ccccc2O1` (stereo not given), the inhibition was 56.1% (inactive) under setting [1] and 17.9% (mutant strain inhibition).

Turning to `CCOc1cc(N2CCOCC2)c(OCC)cc1NC(=O)C1=NN(c2cccc(C)c2)C(=O)CC1`, the inhibition was -2.98% (inactive) under setting [1] and 16.4% (mutant strain inhibition).

In the case of `Cc1ccc(Nc2nnc(SCC(=O)c3cc4ccccc4o3)s2)cc1C`, the inhibition is, setting by setting: under setting [1], 0.56% (inactive); (mutant strain inhibition) 20.2%.

`O=C(/C=C/c1ccc(F)cc1)NCCNC(=O)/C=C/c1ccc(F)cc1`: the inhibition was 8.8% (inactive) under setting [1] and -17% (mutant strain inhibition).

`CC(C)Cn1c(CN(Cc2ccccc2)Cc2ccccc2)nc2c1c(=O)n(C)c(=O)n2C`: the inhibition by setting is: under setting [1], 85.5% (active); (mutant strain inhibition) 23.3%.

In the case of `Cc1cccc(C)c1OCC(O)CN1CCCCC1` (stereo not given), the inhibition is, setting by setting: under setting [1], -0.96% (inactive); (mutant strain inhibition) 0.39%.

On to `CC(=O)Nc1ccc(S(=O)(=O)N(C)c2ccc(OCC(=O)OCC(=O)N3CCCCC3)cc2)cc1`, for which the inhibition was 0.1% (inactive) under setting [1] and -22.2% (mutant strain inhibition).

Turning to `O=c1c2ccccc2[nH]c(=S)n1CCN1CCC(=C(c2ccc(F)cc2)c2ccc(F)cc2)CC1`, the inhibition runs as follows: under setting [1], 77.9% (active); (mutant strain inhibition) 62.2%.

Consider `S=C(NCC1COc2ccccc2O1)Nc1ccc(Br)cc1` (stereo not given), for which the inhibition under setting [1] was 5.47% (inactive) and the inhibition (mutant strain inhibition) amounted to 7.77%.

Take `CN(C)CCSc1nc(N)c2c3c(sc2n1)COC(C)(C)C3`: the inhibition runs as follows: under setting [1], -20.9% (inactive); (mutant strain inhibition) -1.39%.

Take `O=C(COc1ccc(-c2ccccc2)cc1)NN=C1CCCC1`: the inhibition is 2.21% (inactive) under setting [1] and -3.38% (mutant strain inhibition).

On to `O=C(Nc1ccnc(-c2ccncc2)n1)c1cccs1`, for which the inhibition runs as follows: under setting [1], -10.3% (inactive); (mutant strain inhibition) 11%.

In the case of `CCOC(=O)C1CCCN(C(=O)c2cccc(S(=O)(=O)N3CCOCC3)c2)C1` (stereo not given), the inhibition under setting [1] is -0.28% (inactive) and the inhibition (mutant strain inhibition) worked out at -18.7%.

`Oc1cccc(C2c3[nH]c4ccccc4c3CCN2Cc2cnn(-c3ccccc3)c2)c1` (stereo not given): the inhibition runs as follows: under setting [1], 59.9% (active); (mutant strain inhibition) -4%.

On to `O=C(CSc1nnc(Nc2ccccc2)s1)Nc1cccnc1Cl`, for which the inhibition is, setting by setting: under setting [1], -3.41% (inactive); (mutant strain inhibition) -15.4%.

On to `N/C(=N\OC(=O)Nc1ccc(Cl)c(Cl)c1)c1ncc(C(F)(F)F)cc1Cl`, for which the inhibition runs as follows: under setting [1], 80.3% (active); (mutant strain inhibition) 78.5%.

Regarding `COc1cc(Cl)c(C)cc1NC(=O)CSc1nnc(-c2cccnc2)n1Cc1ccco1`, the inhibition runs as follows: under setting [1], 2.54% (inactive); (mutant strain inhibition) 2.3%.

`NS(=O)(=O)c1ccc(N2C(=O)C3C4CC(C(Br)C4Br)C3C2=O)cc1` (stereo not given): the inhibition under setting [1] is -2.55% (inactive) and the inhibition (mutant strain inhibition) was -12.2%.

On to `Cc1ccc(NC(=O)CN2CCC(C(N)=O)CC2)cc1[N+](=O)[O-]`, for which the inhibition under setting [1] was -8.61% (inactive) and the inhibition (mutant strain inhibition) is -3.52%.

`CCC(C)(C)n1nnnc1C(c1cccs1)N1CCN(Cc2ccccc2)CC1` (stereo not given): the inhibition by setting is: under setting [1], 10.3% (inactive); (mutant strain inhibition) 21.9%.

For the molecule `FC(F)(F)c1cc(-c2ccco2)nc(N2CCOCC2)n1`, the inhibition reads like this: under setting [1], 7.84% (inactive); (mutant strain inhibition) 9.26%.

Regarding `CCc1ccc(Oc2nc([N+](=O)[O-])nn2C)cc1`, the inhibition under setting [1] was 3.07% (inactive) and the inhibition (mutant strain inhibition) is 19%.

For `CCN(CC)CCOC(=O)c1ccc(NC(=O)CNC(=O)c2ccccc2)cc1`, the inhibition reads like this: under setting [1], 19.4% (inactive); (mutant strain inhibition) 15.8%.

With `CN(C)CCCN(C(=O)COc1ccccc1)c1nc2c(Cl)cccc2s1`, the inhibition was -5.71% (inactive) under setting [1] and 13.3% (mutant strain inhibition).

`CCn1c(-c2ccncc2)n[nH]c1=S`: the inhibition reads like this: under setting [1], 5.96% (inactive); (mutant strain inhibition) 13.5%.

Consider `CCCSc1nc(NCc2ccco2)c2c3c(sc2n1)COC(C)(CC)C3` (stereo not given), for which the inhibition by setting is: under setting [1], 58.6% (active); (mutant strain inhibition) 41.2%.

Consider `COc1ccc(Cc2n[nH]c(=S)n2NC(=O)Nc2ccc(C)cc2)cc1`, for which the inhibition is -24.4% (inactive) under setting [1] and 1.23% (mutant strain inhibition).

Take `O=C(NC1CC1)C1CCCN(C(=O)NC2CCCCC2)C1` (stereo not given): the inhibition is, setting by setting: under setting [1], -6.93% (inactive); (mutant strain inhibition) -6.42%.

Consider `COC(=O)CSc1ccc2nnc(CCNS(=O)(=O)c3ccc(C)cc3)n2n1`, for which the inhibition is 8.31% (inactive) under setting [1] and 0.44% (mutant strain inhibition).

Consider `Cc1cc(C)nc(Nc2cc([N+](=O)[O-])ccc2C)n1`, for which the inhibition was -4.85% (inactive) under setting [1] and 9.39% (mutant strain inhibition).

Regarding `COC(=O)Cc1ccc(Oc2ncc(C(F)(F)F)cc2Cl)cc1`, the inhibition was 13.6% (inactive) under setting [1] and 17.5% (mutant strain inhibition).

With `Cc1nc2ccccc2nc(C)c1=NOCc1ccc(Cl)cc1Cl`, the inhibition is 67.9% (active) under setting [1] and 2.92% (mutant strain inhibition).

For `O=C(CSc1ncn[nH]1)NCc1ccc2c(c1)OCO2`, the inhibition runs as follows: under setting [1], -7.65% (inactive); (mutant strain inhibition) 6.4%.

As to `CSc1ccccc1NC(=O)CN(C)CC(=O)Nc1cccc(Br)c1`, the inhibition reads like this: under setting [1], 21.6% (inactive); (mutant strain inhibition) -2.69%.

Take `Cc1cc(=O)oc(C)c1C(=O)NCCN(C)Cc1ccccc1`: the inhibition by setting is: under setting [1], -0.58% (inactive); (mutant strain inhibition) 11.8%.

For the molecule `Cc1cc(C)cc(C(=O)NC2C(=O)N3C(C(=O)O)=C(CSc4nnc(C)s4)CSC23)c1` (stereo not given), the inhibition runs as follows: under setting [1], 4% (inactive); (mutant strain inhibition) -0.51%.

As to `COc1cc(/C=N/NC(=O)c2cc(C)n(-c3ccc(F)cc3)c2C)cc(OC)c1O`, the inhibition reads like this: under setting [1], 1.5% (inactive); (mutant strain inhibition) 1.64%.

`OCC1(CCc2ccccc2)CCN(Cc2ccc3nsnc3c2)CC1`: the inhibition runs as follows: under setting [1], 9.84% (inactive); (mutant strain inhibition) 25.4%.

For the molecule `CCCC1CCC(=NNC(=S)NCCc2ccccc2)CC1` (stereo not given), the inhibition reads like this: under setting [1], 66.8% (active); (mutant strain inhibition) 40.1%.

With `CC(=O)NC(Cc1ccc(F)c(F)c1)C(=O)NC1CCN(c2nnnn2-c2ccccc2)CC1` (stereo not given), the inhibition runs as follows: under setting [1], -2.05% (inactive); (mutant strain inhibition) 7.21%.

For the molecule `Cc1cc(C)n(-c2nc(SCC(=O)N3CCCC3)c3c4c(sc3n2)CCCC4)n1`, the inhibition was 62% (active) under setting [1] and 38.4% (mutant strain inhibition).

As for `OC(CN=c1sc2ccccc2n1CC(O)COc1ccccc1)COc1ccccc1` (stereo not given), the inhibition is, setting by setting: under setting [1], 74.3% (active); (mutant strain inhibition) 39.9%.

Broadly, the inhibition is the change of the read-out against control, counted positive when it falls.

For the origin of these results see PubChem BioAssay AID1362 (SRMLSC, 2008).
